PriA SSB inh: K. pneumoniae PriA-SSBct interaction inhibition; AlphaScreen SSBct-PriA binding, biotinylated peptide; inhibition, % at 33 µM; 0.6% of 430,000 active; in the data active means inhibition mostly above about 37%, no sharp cut-off; inactive means mostly below about 20%;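 further: plate controls were negative control peptide for no effect and reference peptide for full effect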
PfHsp40 yeast: rescue of PfHsp40-mediated yeast toxicity | S. cerevisiae expressing PfHsp40, growth rescue, ATP luminescence | growth rescue, % at 12.5 µM | 0.68% of 340,000 active | AID 504582; in the data active means growth rescue above about 28%, passing the limit was not always enough;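 further: yeast W303a lacking pdr1 and pdr3 grown in galactose medium; growth measured after three days at 30 °C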
PrPC TRFRET: reduces human prion protein on the cell surface; inhibition, % at 13.8 µM; P04156; 0.43% of 370,000 active; cell surface PrPC, TR-FRET read-out; in the data active means inhibition above about 24%; further: 0% = median of the test wells and 100% = reference compound wells
PrP UTR inh: inhibition of PrP 5' UTR reporter expression. inhibition, % (no concentration beside the values). cell-based PrP 5' UTR mRNA reporter, plate reader. 0.35% of 340,000 active; in the data active means inhibition above about 52%; further: 0 = median of the neutral control wells
RecA intein inh: inhibitors of M. tuberculosis RecA intein splicing; cell-free RecA intein splicing, fluorescence; inhibition, % (test concentration not listed); AID 2221; P9WHJ3; 0.75% of 290,000 active; in the data active means inhibition above about 30%;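 further: 0% = vehicle wells and 100% = reference inhibitor control wells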
Target sequence (P9WHJ3 whole entry, looked up): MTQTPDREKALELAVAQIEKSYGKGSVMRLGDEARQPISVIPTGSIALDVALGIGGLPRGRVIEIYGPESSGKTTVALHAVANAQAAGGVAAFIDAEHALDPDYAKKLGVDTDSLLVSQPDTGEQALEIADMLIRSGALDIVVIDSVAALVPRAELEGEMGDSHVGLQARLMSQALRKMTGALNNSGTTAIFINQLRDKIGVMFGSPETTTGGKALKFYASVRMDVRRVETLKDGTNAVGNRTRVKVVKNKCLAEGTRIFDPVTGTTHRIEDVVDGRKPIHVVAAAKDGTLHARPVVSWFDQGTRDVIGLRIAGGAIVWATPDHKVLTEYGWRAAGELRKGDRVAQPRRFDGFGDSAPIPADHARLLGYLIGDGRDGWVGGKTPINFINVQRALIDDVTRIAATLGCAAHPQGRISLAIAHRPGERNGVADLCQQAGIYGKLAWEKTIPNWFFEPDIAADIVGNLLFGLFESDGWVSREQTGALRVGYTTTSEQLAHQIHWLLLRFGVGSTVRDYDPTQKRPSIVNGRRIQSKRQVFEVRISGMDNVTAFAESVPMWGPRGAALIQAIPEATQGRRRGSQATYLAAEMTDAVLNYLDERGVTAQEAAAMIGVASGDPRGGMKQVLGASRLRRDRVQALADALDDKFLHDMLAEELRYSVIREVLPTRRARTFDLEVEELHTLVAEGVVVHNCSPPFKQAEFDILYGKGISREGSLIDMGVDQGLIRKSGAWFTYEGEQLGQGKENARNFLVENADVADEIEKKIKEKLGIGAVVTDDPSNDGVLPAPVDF
BJeLR lethal: BJeLR cell viability loss; BJeLR (HRASV12) viability, CellTiter-Glo ATP luminescence, 48 h; inhibition, % (concentration not given with the values); 0.17% of 300,000 active; AID 1554; in the data active means inhibition above about 50%
PrP 5UTR single: prion 5' UTR mRNA inhibition, cherry-pick retest. shares compounds with PrP UTR inh. cell-based prion protein 5' UTR reporter, plate reader. inhibition, % at 2.5 µM. 48% of 1,100 active. AID 504592; in the data active means inhibition above about 54%
An asterisk follows results filed as active. Only some compounds are listed: those with a hit (about 1.9% of all), similar ones and a draw of the others.

Results for Cn1cccc1C(O)CCNC(=O)c1ccc2nsnc2c1 (stereo unspecified) ?
PriA SSB inh: -13

What do the screens show for `CCOc1ccc(S(=O)(=O)N(C(=O)c2ccccc2)c2ccc(OC(=O)c3ccccc3)cc2)cc1`?
PriA SSB inh: 17

What do the screens show for `O=C(CCSc1ccccc1)NCc1nn(C2CCCC2)c2c1COCC2`?
PriA SSB inh: 0

Results for CCCCCC(=O)NC(=S)Nc1ccc(Br)cc1C ?
PriA SSB inh: 5; PfHsp40 yeast: 0; PrPC TRFRET: 6; PrP UTR inh: 57*; RecA intein inh: -4; BJeLR lethal: 6; PrP 5UTR single: 1

What do the screens show for `COC(=O)C1CCC(=O)N1C(c1ccc(OC)cc1)c1cc(OC)c(OC)c(OC)c1` (stereo unspecified)?
PriA SSB inh: -25; PfHsp40 yeast: -1; PrPC TRFRET: 8; PrP UTR inh: 56*; PrP 5UTR single: 89*

What do the screens show for `CCC1C2CC3C4N(C)c5ccccc5C45CC(C2C5O)N3C1O` (stereo unspecified)?
PrPC TRFRET: -6

Results for Cc1cc(C2CCCCC2)n(O)c(=O)c1 ?
PriA SSB inh: -12; PfHsp40 yeast: inconclusive; PrPC TRFRET: 8; PrP UTR inh: 69*; PrP 5UTR single: 32

What do the screens show for `COc1ccc(C2(CNC(=O)Cc3ccccc3Cl)CCCC2)cc1`?
PriA SSB inh: -7

Results for O=C1NC(Cc2ccccc2)C(=O)N1Cc1cc([N+](=O)[O-])cc2c1OCOC2 (stereo unspecified) ?
PriA SSB inh: -6; PfHsp40 yeast: 2; PrPC TRFRET: -1; PrP UTR inh: 71*; RecA intein inh: -2; BJeLR lethal: 0; PrP 5UTR single: -10

How did Cc1ccc(C(=O)N2C3C=CC(C3)C2(C(F)(F)F)C(F)(F)F)cc1 (stereo unspecified) do in these assays?
PriA SSB inh: -17; PfHsp40 yeast: 6; PrPC TRFRET: 1; PrP UTR inh: 86*; RecA intein inh: -3; BJeLR lethal: -2; PrP 5UTR single: -12

What do the screens show for `NC(=S)NN=Cc1nccc2ccccc12`?
PriA SSB inh: 78*; PfHsp40 yeast: 94*; PrPC TRFRET: 23; PrP UTR inh: 79*; PrP 5UTR single: 71*

What do the screens show for `COc1ccccc1NC(=O)c1oc2ccccc2c1NC(=O)c1cc(OC)c(OC)c(OC)c1`?
PriA SSB inh: -20; PfHsp40 yeast: -1; PrPC TRFRET: 0; PrP UTR inh: 56*; RecA intein inh: 2; BJeLR lethal: 21; PrP 5UTR single: 84*

Results for CCN1C(=O)N[C@@H](CCc2ccccc2)[C@H](C(C)=O)[C@H]1C ?
PriA SSB inh: -7; PfHsp40 yeast: -3; PrPC TRFRET: -3; PrP UTR inh: 66*; RecA intein inh: -3; BJeLR lethal: -1; PrP 5UTR single: -26

Results for O=S(=O)(CCSc1nc2ccccc2o1)c1nc2ccccc2s1 ?
PriA SSB inh: -1; PfHsp40 yeast: 10; PrPC TRFRET: 1; PrP UTR inh: 3; RecA intein inh: 11; BJeLR lethal: 16

What do the screens show for `CCOC(=O)c1c(C)[nH]c(C(=O)OCCOc2ccccc2C)c1C`?
PriA SSB inh: -6; PfHsp40 yeast: 0; PrPC TRFRET: -6; PrP UTR inh: 81*; RecA intein inh: 0; BJeLR lethal: -5; PrP 5UTR single: -60

Results for Cc1ccc(S(=O)(=O)CCC(=O)Nc2nc(-c3ccccn3)cs2)cc1 ?
PriA SSB inh: -1; PfHsp40 yeast: 1; PrPC TRFRET: 1; PrP UTR inh: -6

How did CCN1CCN(Cc2ccc(NC(=O)c3ccc(C)c(NC(=O)c4cncc(-c5cccs5)c4)c3)cc2C(F)(F)F)CC1 do in these assays?
PriA SSB inh: 47*; PfHsp40 yeast: -1; PrP UTR inh: 61*; PrP 5UTR single: 86*

How did CCOC(=O)c1cc(NC(=O)C2C3C=CC(O3)C2C(=O)O)cc(C(=O)OCC)c1 (stereo unspecified) do in these assays?
PriA SSB inh: -5; PfHsp40 yeast: 0; PrPC TRFRET: 8; PrP UTR inh: -12; RecA intein inh: -2; BJeLR lethal: -1

How did O=C(CSc1nnc(-c2ccccc2)n1Cc1ccccc1)N1CCOCC1 do in these assays?
PriA SSB inh: -6; PfHsp40 yeast: 1; PrPC TRFRET: 3; PrP UTR inh: -7; RecA intein inh: 4; BJeLR lethal: -5

Results for COc1ccc(SCC(=O)c2cc(C)c(OC(=S)N(C)C)c(C)c2)cc1 ?
PriA SSB inh: -6; PfHsp40 yeast: 1; PrPC TRFRET: 10; PrP UTR inh: -36; RecA intein inh: 9; BJeLR lethal: 17

How did COc1ccccc1C(=O)Nc1nc2ccccc2[nH]1 do in these assays?
PriA SSB inh: -5; PfHsp40 yeast: 1; PrPC TRFRET: -9; PrP UTR inh: 92*; RecA intein inh: 0; BJeLR lethal: 109*; PrP 5UTR single: 93*

How did CCOC(=O)Cc1csc(N/N=C/c2ccc(Cl)cc2)n1 do in these assays?
PriA SSB inh: inactive; PfHsp40 yeast: 1; PrPC TRFRET: 2; PrP UTR inh: 66*; RecA intein inh: -2; BJeLR lethal: -4; PrP 5UTR single: 2

How did Cc1cnc(C(=O)N2CCN(c3ccccn3)CC2)cn1 do in these assays?
PriA SSB inh: -18

Results for O=C1CC(c2ccc(OCCCCCOc3ccc(C4CC(=O)NC4=O)cc3)cc2)C(=O)N1 (stereo unspecified) ?
PriA SSB inh: -9; PfHsp40 yeast: -1; PrPC TRFRET: 7; PrP UTR inh: -8; RecA intein inh: 0; BJeLR lethal: 5

What do the screens show for `CCOC(=O)C1CCc2sc(NC(=O)CN(C)c3nc4c(C(F)(F)F)cccc4s3)nc21` (stereo unspecified)?
PriA SSB inh: -13

What do the screens show for `O=C(Nc1cccc(O)c1)c1cc(-c2ccc3c(c2)OCO3)on1`?
PriA SSB inh: -8; PfHsp40 yeast: -2; PrPC TRFRET: 8; PrP UTR inh: 58*; RecA intein inh: 2; BJeLR lethal: 22; PrP 5UTR single: inconclusive

Results for Cc1ccc([N+](=O)[O-])c(OCCN2C(=O)NC(C)(C)C2=O)c1 ?
PriA SSB inh: -13; PfHsp40 yeast: 0; PrPC TRFRET: -8; PrP UTR inh: 53*; RecA intein inh: 1; BJeLR lethal: -4; PrP 5UTR single: -18

Results for O=C1OCC2=C1C(c1ccc(F)cc1)c1cc3c(cc1N2)OCCO3 (stereo unspecified) ?
PriA SSB inh: -11; PfHsp40 yeast: 1; PrPC TRFRET: 9; PrP UTR inh: 54*; PrP 5UTR single: 88*
